Measured values from the supplement of paper PMC8728848.
The entries come from a sample that favours the strongest signals as a whole.

Key:
Experiment in all cases: glycan array binding signal (z-score within array); higher = stronger binding
Details in all cases: glycan notation: IUPAC condensed, linker removed; mutation: N130D
[1] = target: Fuc(a1-2)Gal(b1-3)[Fuc(a1-4)]GlcNAc
Outline: (§1)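 Glycan array binding is given as a within-array Z-score, which can be read as non-binding when negative. The arrays, 3228 of them, came from the Consortium for Functional Glycomics database and were retained only where the protein sequence was available. Z-scores were averaged across arrays of the same protein sequence at different concentrations or buffers and across linkers.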

[2] = target: Fuc(a1-2)Gal(b1-4)GlcNAc(b1-2)Man(a1-3)[Fuc(a1-2)Gal(b1-4)GlcNAc(b1-2)Man(a1-6)]Man(b1-4)GlcNAc(b1-4)[Fuc(a1-6)]GlcNAc
Outline: as §1

[3] = target: Fuc(a1-2)Gal(b1-4)GlcNAc(b1-3)Gal(b1-4)GlcNAc(b1-3)Gal(b1-4)GlcNAc
Outline: as §1

[4] = target: Fuc(a1-2)[Gal(a1-3)]Gal(b1-3)GlcNAc(b1-3)GalNAc
Outline: as §1

[5] = target: Fuc(a1-2)[Gal(a1-3)]Gal(b1-4)GlcNAc(b1-3)GalNAc
Outline: as §1

[6] = target: Fuc(a1-2)[Gal(a1-3)]Gal(b1-4)[Fuc(a1-3)]GlcNAc(b1-3)GalNAc
Outline: as §1

[7] = target: Fuc(a1-2)[GalNAc(a1-3)]Gal(b1-4)GlcNAc(b1-6)GalNAc
Outline: as §1

[8] = target: Fuc(a1-3)[Gal(b1-4)]GlcNAc6S
Outline: as §1

[9] = target: Fuc(b1-3)GlcNAc
Outline: as §1

[10] = target: Gal(a1-4)Gal(b1-4)GlcNAc(b1-3)Gal(b1-4)Glc
Outline: as §1

[11] = target: Gal(b1-3)[Fuc(a1-4)]GlcNAc(b1-3)Gal(b1-4)[Fuc(a1-3)]GlcNAc
Outline: as §1

[12] = target: Gal(b1-3)[Fuc(a1-4)]GlcNAc(b1-6)GalNAc
Outline: as §1

[13] = target: Gal(b1-4)GlcNAc(b1-2)Man
Outline: as §1

[14] = target: Gal(b1-4)GlcNAc(b1-2)Man(a1-6)[GlcNAc(b1-2)Man(a1-3)]Man(b1-4)GlcNAc(b1-4)GlcNAc
Outline: as §1

[15] = target: Gal(b1-4)GlcNAc(b1-3)Gal(b1-4)GlcNAc(b1-3)Gal(b1-4)GlcNAc(b1-2)Man(a1-3)[Gal(b1-4)GlcNAc(b1-3)Gal(b1-4)GlcNAc(b1-3)Gal(b1-4)GlcNAc(b1-2)Man(a1-6)]Man(b1-4)GlcNAc(b1-4)GlcNAc
Outline: as §1

[16] = target: Gal(b1-4)GlcNAc(b1-3)Gal(b1-4)GlcNAc(b1-3)Gal(b1-4)GlcNAc(b1-3)Gal(b1-4)GlcNAc(b1-3)Gal(b1-4)GlcNAc(b1-2)[Gal(b1-4)GlcNAc(b1-3)Gal(b1-4)GlcNAc(b1-3)Gal(b1-4)GlcNAc(b1-3)Gal(b1-4)GlcNAc(b1-3)Gal(b1-4)GlcNAc(b1-6)]Man(a1-6)[Gal(b1-4)GlcNAc(b1-3)Gal(b1-4)GlcNAc(b1-3)Gal(b1-4)GlcNAc(b1-3)Gal(b1-4)GlcNAc(b1-3)Gal(b1-4)GlcNAc(b1-2)Man(a1-3)]Man(b1-4)GlcNAc(b1-4)[Fuc(a1-6)]GlcNAc
Outline: as §1

[17] = target: Gal(b1-4)GlcNAc(b1-3)Gal(b1-4)GlcNAc(b1-3)[Gal(b1-4)GlcNAc(b1-3)Gal(b1-4)GlcNAc(b1-6)]GalNAc
Outline: as §1

[18] = target: Gal3S(b1-4)[Fuc(a1-3)]GlcNAc
Outline: as §1

[19] = target: Gal6S(b1-3)GlcNAc6S
Outline: as §1

[20] = target: GalNAc(a1-3)GalNAc(b1-3)Gal(a1-4)Gal(b1-4)GlcNAc
Outline: as §1

[21] = target: GalNAc(b1-3)GlcNAc
Outline: as §1

[22] = target: GalNAc3S(b1-4)GlcNAc3S
Outline: as §1

[23] = target: GlcNAc(a1-4)Gal(b1-4)GlcNAc(b1-3)Gal(b1-4)GlcNAc
Outline: as §1

[24] = target: GlcNAc(b1-3)[GlcNAc(b1-4)][GlcNAc(b1-6)]GlcNAc
Outline: as §1

[25] = target: Man(a1-2)Man(a1-2)Man(a1-3)Man
Outline: as §1

[26] = target: Man(a1-2)Man(a1-6)[Man(a1-3)]Man(a1-6)[Man(a1-2)Man(a1-2)Man(a1-3)]Man
Outline: as §1

[27] = target: Neu5Ac(a2-3)Gal(b1-3)GlcNAc(b1-6)GalNAc
Outline: as §1

[28] = target: Neu5Ac(a2-3)Gal(b1-4)Glc
Outline: as §1

[29] = target: Neu5Ac(a2-3)Gal(b1-4)GlcNAc(b1-2)Man
Outline: as §1

[30] = target: Neu5Ac(a2-3)Gal(b1-4)GlcNAc(b1-2)[Neu5Ac(a2-3)Gal(b1-4)GlcNAc(b1-6)]Man(a1-6)[Neu5Ac(a2-3)Gal(b1-4)GlcNAc(b1-2)Man(a1-3)][GlcNAc(b1-4)]Man(b1-4)GlcNAc(b1-4)GlcNAc
Outline: as §1

[31] = target: Neu5Ac(a2-3)Gal(b1-4)GlcNAc(b1-3)Gal(b1-3)GlcNAc
Outline: as §1

[32] = target: Neu5Ac(a2-3)Gal(b1-4)GlcNAc(b1-6)GalNAc
Outline: as §1

[33] = target: Neu5Ac(a2-3)Gal(b1-4)[Fuc(a1-3)]GlcNAc(b1-3)GalNAc
Outline: as §1

[34] = target: Neu5Ac(a2-6)Gal(b1-4)GlcNAc(b1-2)Man(a1-3)[GlcNAc(b1-4)][Neu5Ac(a2-6)Gal(b1-4)GlcNAc(b1-2)Man(a1-6)]Man(b1-4)GlcNAc(b1-4)GlcNAc
Outline: as §1

[35] = target: Neu5Ac(a2-6)Gal(b1-4)GlcNAc(b1-2)Man(a1-6)Man(b1-4)GlcNAc(b1-4)GlcNAc
Outline: as §1

[36] = target: Neu5Ac(a2-6)Gal(b1-4)GlcNAc(b1-3)Gal(b1-4)GlcNAc(b1-2)Man(a1-3)[Neu5Ac(a2-6)Gal(b1-4)GlcNAc(b1-3)Gal(b1-4)GlcNAc(b1-2)Man(a1-6)]GalNAc
Outline: as §1

[37] = target: Neu5Ac(a2-6)Gal(b1-4)GlcNAc(b1-6)GalNAc
Outline: as §1

[38] = target: Neu5Ac(a2-6)Gal(b1-4)GlcNAc(b1-6)[Gal(b1-3)]GalNAc
Outline: as §1

[39] = target: Neu5Ac(a2-8)Neu5Ac(a2-3)Gal(b1-4)Glc
Outline: as §1

[40] = target: Neu5Ac9Ac(a2-3)Gal(b1-4)GlcNAc
Outline: as §1

B1: Pwp5 DD (Candida glabrata) (protein)
chain: MGSSHHHHHHSSGLVPRGSHMASANPVPLTNVCYFPEEYPRQAGFRAITAGLASTILQGSVDELLNYSGLSSLTTQQTTTTTPNFQLPTLPLPTNVYGLTVVPLYLLVQLQGYFVPPVSGQYTFSLENTDDAAIIFFGNPSAFPCGDLSAWPQASADDITVTDGTFPSRTLFLKAGVAYPMRISYYNSLGSGNLAVSFTDPGGTKRTNWNGYIWRYNSCSTCTYT
[1]
  glycan array binding signal (z-score): 0.621
[2]
  glycan array binding signal (z-score): 2.89
[3]
  glycan array binding signal (z-score): -1.56
[4]
  glycan array binding signal (z-score): -0.233
[5]
  glycan array binding signal (z-score): 0.126
[6]
  glycan array binding signal (z-score): -0.895
[7]
  glycan array binding signal (z-score): -0.759
[8]
  glycan array binding signal (z-score): -0.328
[9]
  glycan array binding signal (z-score): -0.571
[10]
  glycan array binding signal (z-score): 0.021
[11]
  glycan array binding signal (z-score): -0.574
[12]
  glycan array binding signal (z-score): 4.76
[13]
  glycan array binding signal (z-score): -0.513
[14]
  glycan array binding signal (z-score): 3.33
[15]
  glycan array binding signal (z-score): 3.2
[16]
  glycan array binding signal (z-score): 3.61
[17]
  glycan array binding signal (z-score): -0.447
[18]
  glycan array binding signal (z-score): -0.734
[19]
  glycan array binding signal (z-score): 2.71
[20]
  glycan array binding signal (z-score): 1.09
[21]
  glycan array binding signal (z-score): -0.687
[22]
  glycan array binding signal (z-score): 3.21
[23]
  glycan array binding signal (z-score): 0.377
[24]
  glycan array binding signal (z-score): -0.559
[25]
  glycan array binding signal (z-score): -0.413
[26]
  glycan array binding signal (z-score): -0.259
[27]
  glycan array binding signal (z-score): 0.895
[28]
  glycan array binding signal (z-score): -0.436
[29]
  glycan array binding signal (z-score): 2.67
[30]
  glycan array binding signal (z-score): 11.6
[31]
  glycan array binding signal (z-score): -0.723
[32]
  glycan array binding signal (z-score): 0.366
[33]
  glycan array binding signal (z-score): 3.63
[34]
  glycan array binding signal (z-score): 3.92
[35]
  glycan array binding signal (z-score): 0.32
[36]
  glycan array binding signal (z-score): 0.149
[37]
  glycan array binding signal (z-score): 0.08
[38]
  glycan array binding signal (z-score): -0.062
[39]
  glycan array binding signal (z-score): -0.613
[40]
  glycan array binding signal (z-score): -0.213
